34 compounds from PubChem BioAssay (NCATS) can be followed below.

“And” between values parts separate entries of the source, which are not always exact repeats. Equal entries are not always repeated. Results filed as inconclusive are left out. The source made the active and inactive calls. Calls come from the whole dose curve; as a rule, active = well fitted activation curve with a large enough effect; inconclusive = small, poorly fitted or top-dose-only effect; inactive = no such curve, though single readings can be large or run the other way.
Potency is the fitted concentration of half-maximal effect.

Sequence of Cellular tumor antigen p53 (Homo sapiens) (P04637 whole entry, looked up): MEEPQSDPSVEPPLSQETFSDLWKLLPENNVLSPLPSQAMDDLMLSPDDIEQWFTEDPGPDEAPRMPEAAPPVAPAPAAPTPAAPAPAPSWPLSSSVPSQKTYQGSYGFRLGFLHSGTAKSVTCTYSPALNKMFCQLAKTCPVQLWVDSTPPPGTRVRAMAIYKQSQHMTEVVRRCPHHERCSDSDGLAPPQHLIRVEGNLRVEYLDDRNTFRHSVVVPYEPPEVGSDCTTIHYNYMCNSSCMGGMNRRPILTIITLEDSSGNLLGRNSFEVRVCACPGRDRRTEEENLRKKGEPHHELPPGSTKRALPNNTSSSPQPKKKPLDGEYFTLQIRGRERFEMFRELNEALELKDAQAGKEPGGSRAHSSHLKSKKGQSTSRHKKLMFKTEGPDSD

This experiment has as its target Cellular tumor antigen p53 (Homo sapiens) (UniProt P04637). Put plainly: Primary qHTS for small molecule compounds that upregulate eGFP-tagged delta133p53alpha (in N-terminal) cells. (AID 2060322).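 For activation: series mostly up to about 56 µM; 0% = DMSO vehicle and 100% = reference activator.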 Note: nearly all actives have a fitted effect of over 75% in size. As to conditions: NCI-H358 eGFP-delta133p53alpha fluorescence, 24 h; activation: hits give high values. The procedure, abridged: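 NCI-H358 cells pre-induced 24 h with 10 ng/ml doxycycline to express N-terminal eGFP-delta133p53alpha, then dosed 24 h at 37C without doxycycline; fixed, Hoechst-stained, GFP intensity by laser scanning cytometry, normalized to DMSO (0%) and 57.5 uM 5-azacytidine (100%).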
A general note: Quantitative high-throughput screening tests each substance at several concentrations.
For `CN(C)CC(=O)N1CCC(c2ccc(NC(=O)c3ncc(C#N)[nH]3)c(C3=CCCCC3)c2)CC1`, the activation was -0.715% (inactive).

`Nc1ncnc2c1ncn2[C@@H]1O[C@H](CO)C[C@H]1O`: the Potency is 12 µM (active).

With `Cc1ccccc1C(=O)c1ccc(Nc2ccc(Br)cc2N)cc1Cl`, the activation is 19.2% (inactive) and -0.893% (inactive).

`Nc1nccc(Oc2ccc(NC(=O)c3c[nH]cc(-c4ccc(F)cc4)c3=O)cc2F)c1Cl`: the Potency is 43.2 µM (active) and 30.1 µM (active).

Turning to `O=C(O)c1ccc(Nc2ncc3c(n2)-c2ccc(Cl)cc2C(c2c(F)cccc2F)=NC3)cc1`, the activation is 139% (inactive) and 6.25% (inactive).

As to `Nc1cccc(S(=O)(=O)N2CCCN(S(=O)(=O)c3ccc4c(c3)OCCO4)CC2)c1`, the activation was 17.7% (inactive).

Take `Nc1nc(OCc2cc(Br)cs2)c2[nH]cnc2n1`: the activation was -5% (inactive).

On to `CC[C@H](NC(=O)[C@H](CS(=O)(=O)CC1CC1)N[C@@H](c1ccc(F)cc1)C(F)(F)F)C(=O)C(=O)NC1CC1`, for which the activation was 21.7% (inactive).

On to `Cc1cc(C(=O)Nc2cc(Oc3ccc4nc(NC(=O)C5CC5)cn4n3)ccc2C)n(C)n1`, for which the Potency was 16.9 µM (active).

As to `Cc1cnc(CNC(=O)c2c(=O)c3ccc(N4CCCN(C)CC4)nc3n3c2sc2ccccc23)cn1`, the activation is 18.9% (inactive) and -1.79% (inactive).

For `COc1cc2nccc(Oc3ccc(NC(=O)Nc4cc(C)on4)c(Cl)c3)c2cc1OC`, the Potency is 30.6 µM (active) and 21.3 µM (active).

Regarding `O=c1[nH]c([C@@H]2CCCN2)nc2c1oc1ccc(Cl)cc12`, the activation was -1% (inactive).

For the compound `Cc1cc(SCc2sc(-c3ccc(C(F)(F)F)cc3)nc2C)ccc1OCC(=O)O`, the activation is -4.33% (inactive).

Turning to `O=C(NC1CCOCC1)c1ccc(-c2cc(-c3cn[nH]c3-c3ccccn3)ccn2)cc1`, the activation was 37.2% (inactive) and 4.46% (inactive).

For the compound `Cc1csc(-c2nnc(Nc3ccc(Oc4ncccc4-c4ccnc(N)n4)cc3)c3ccccc23)c1`, the activation was 19.6% (inactive).

Consider `CC(C)(C)Cn1c(N)nc2ccc(-c3[nH]c(C(C)(C)C)nc3-c3ccc(F)cc3)nc21`, for which the activation is -1.62% (inactive).

For the compound `COc1ccc(-c2c(-c3ccc(O)cc3O)n[nH]c2C)cc1`, the activation is -3.77% (inactive).

As for `C[C@@H]1CCN(C(=O)N2CCCC2)C[C@@H]1N(C)c1ncnc2[nH]ccc12`, the activation is -10.7% (inactive).

Regarding `Cc1cc2c(cc1C1(c3ccc(C(=O)O)cn3)CC1)C(C)(C)CCC2(C)C`, the activation is -11.7% (inactive) and 0.333% (inactive).

As for `Cn1c2cc(S(C)=O)sc2c2cnn(Cc3cccc(N)c3)c(=O)c21` (centres undefined), the activation was 15.5% (inactive).

`Cc1cccc(Nc2nc(-c3ccncc3)cs2)c1`: the activation was 11.1% (inactive) and -1.43% (inactive).

Take `COc1cc(Nc2ncc3c(n2)-c2ccc(Cl)cc2C(c2c(F)cccc2OC)=NC3)ccc1C(=O)O`: the activation is 85.9% (inactive).

Turning to `CCN(CCCOc1ccc2c(Nc3cc(CC(=O)Nc4cccc(F)c4)[nH]n3)ncnc2c1)CCOP(=O)(O)O`, the activation was 15.2% (inactive).

With `O=C(NC[C@H](O)CN1CCc2ccccc2C1)c1ccnc(NC2CCC2)c1`, the activation was 4.33% (inactive).

`COc1cc(F)c(F)c(Nc2ccc(I)cc2F)c1NS(=O)(=O)C1(C[C@H](O)CO)CC1`: the activation is 4.11% (inactive).

For `CC(C)(C)c1cc(NC(=O)Nc2ccc(-c3cn4c(n3)sc3cc(OCCN5CCOCC5)ccc34)cc2)no1`, the activation is 10.5% (inactive) and 25% (inactive).

Take `CN(NC(=O)CC(=O)NN(C)C(=S)c1ccccc1)C(=S)c1ccccc1`: the Potency is 0.861 µM (active).

Take `CNC(=O)c1ccc(C)c(-n2c(C)cc(OCc3ccc(F)cc3F)c(Br)c2=O)c1`: the activation was 30.3% (inactive) and -12.5% (inactive).

In the case of `CN1CCN(C(=O)c2ccc3cc(CCNc4ncnc5ccc(C#N)cc45)ccc3c2)CC1`, the activation is -12.3% (inactive).

Regarding `CCCCCN(CCC12CC3CC(CC(C3)C1)C2)C(=O)NCCCc1ccncc1`, the Potency is 23.9 µM (active).

On to `CC(C)(O)CC(=O)NCCn1ccc2ncnc(Nc3ccc(Oc4cccc(C(F)(F)F)c4)c(Cl)c3)c21`, for which the Potency was 24.3 µM (active).

As to `O=C(O)c1ccc(O)c2ncc(N3CCOCC3)cc12`, the activation is 22.8% (inactive).

For the compound `CC[C@@](C)(Nc1ccnc(-c2c[nH]c3ncccc23)n1)C(=O)NCC(F)(F)F`, the activation was 18.8% (inactive).

In the case of `CC(C)(C)Sc1c(CC(C)(C)C(=O)O)n(Cc2ccc(Cl)cc2)c2ccc(OCc3ccc4ccccc4n3)cc12`, the activation is 0% (inactive).
